Consider 37 compounds from PubChem BioAssay (NCI).

Compounds without any hit were thinned out: in the full panel of roughly 83,000, 20% have a hit.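 For each line, cells grew in 96-well plates with the test compound present at a single concentration for 48 hours.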 The source made the active and inactive calls. The calls were made as follows: active = growth percent below 10; inactive = the rest.

The assay deals with RXF 393 renal. Put plainly: NCI-60 one-dose screen, 48 h (100 = growth as untreated, 0 = no growth, -100 = all killed). To be noted: 10 µM unless noted.
Consider `COc1cc(C(=O)/C=C/c2c(-c3ccc(F)cc3)nc3sccn23)cc(OC)c1OC`, for which the growth is -50.6% (active).

For the compound `Nc1nc(N)c2c(n1)NC(c1ccc(F)cc1)C1CCc3ccccc3C1=N2` (configuration not stated), the growth was 83.1% (inactive).

On to `COc1ccc(-c2cc(-c3ccc(Cl)cc3)nc(NCCCCNc3ccnc4cc(Cl)ccc34)n2)cc1`, for which the growth is 26.5% (inactive).

Consider `Cc1cc(C)nc(SCC(=O)Nc2cccc(N=Cc3ccccc3O)c2)n1`, for which the growth is 101% (inactive).

As to `O=C(Nc1ccc(Nc2ccncc2)cc1)c1ccc([N+](=O)[O-])cc1`, the growth was 91.6% (inactive).

As to `O=C1COCCN1c1ccc(NCc2cn(Cc3cccc4ccccc34)c3ccccc23)cc1`, the growth is 43.1% (inactive).

Turning to `O=C1/C(=C\c2cccn2Cc2ccccc2)c2ccccc2N1c1c(Cl)cccc1Cl`, the growth is 68% (inactive).

Consider `CCCCCN(CCCCC)CCCCCCCCN1CCCc2ccccc21`, for which the growth was 115% (inactive).

Consider `CC(C)CSc1ncnc2nc[nH]c12`, for which the growth is 92.3% (inactive).

As for `CCN(CC)CCCC(C)Nc1ccnc2cc(Cl)c(SCc3ccccc3)cc12` (configuration not stated), the growth was -91.1% (active).

As to `O=C(Nc1ccc(C(=O)/C=C/c2ccc(N3CCOCC3)cc2)cc1)Nc1ccc([N+](=O)[O-])cc1`, the growth is 119% (inactive).

Take `Cc1ccc(-c2cn(C/C=C3\C=CN(S(=O)(=O)c4ccccc4)CC3)nn2)cc1`: the growth was 123% (inactive).

In the case of `CCOc1ccc2sc(NS(=O)(=O)c3ccc(N)cc3)nc2c1`, the growth was 104% (inactive).

Turning to `O=C(NCCCNC(=O)OCc1ccc2c(Br)cc(Br)c(O)c2n1)OCc1ccc2c(Br)cc(Br)c(O)c2n1`, the growth was -93.3% (active).

As for `C=CCc1nc2ccccc2s1`, the growth is 122% (inactive).

On to `CCN(CC)CCCNCc1cc(-c2ccccc2)nc2ccccc12`, for which the growth is 77.8% (inactive).

As to `C=C(C)[C@@H]1CC[C@]2(C(N)=O)CC[C@]3(C)[C@H](CC[C@@H]4[C@@]5(C)C/C(=C/c6cccnc6)C(=O)C(C)(C)[C@@H]5CC[C@]43C)[C@@H]12`, the growth is -8.8% [100 µM] (active).

Regarding `COC(=O)C(=Cc1ccccc1[N+](=O)[O-])C(=O)OC`, the growth was -29.1% (active).

For `CCOC(CNC(=O)c1cccc([N+](=O)[O-])c1)OCC`, the growth was 65.7% (inactive).

Turning to `Cc1ccc(-c2cc(O)c(-c3ccc(C)cc3C)cc2O)c(C)c1`, the growth is 67.5% (inactive).

With `Fc1cc2[nH]ncc2c2c3c(c(-c4cn[nH]c4)nc12)CCCC3`, the growth is -56% (active).

For the compound `O=C(CCN1CCCCC1)c1ccc(Cl)cc1`, the growth is 113% (inactive).

With `CCOC(=O)C1=C(C(=O)c2ccc(Br)cc2)C(c2ccc(Br)cc2)NC(=S)N1` (configuration not stated), the growth was 109% (inactive).

On to `Cn1cc(-c2noc(-c3cn(C)c4ncc(F)cc34)n2)c2cc(Cl)ccc21`, for which the growth is 78% (inactive).

Turning to `O=[N+]([O-])c1cc([N+](=O)[O-])c(NN=C(c2ccc(O)cc2)c2ccc(O)cc2)cc1Cl`, the growth was -76.5% (active).

On to `NNC(=O)c1ccc(C(=O)NN)cc1`, for which the growth is 111% (inactive).

`CN(C)CCOc1ccc(/C(=C(/CCCl)c2ccccc2)c2ccccc2)cc1`: the growth is -41.7% (active).

`CC(=O)Nc1ccc2nc3ccc(NC(C)=O)cc3[n+](-c3ccccc3)c2c1`: the growth is 101% (inactive).

Consider `COc1ccc(/C=C(/C(=O)c2ccc(Cl)cc2)C(=O)C(F)(F)F)cc1`, for which the growth was 104% (inactive).

For `COc1cc2c(c(OC)c1)C1c3cc(OC)ccc3NC(=O)N1CC2` (configuration not stated), the growth was 98.2% (inactive).

On to `COc1ccc(C=C2c3ccccc3-c3ccccc32)cc1`, for which the growth was 54.5% (inactive).

As to `O=S(=O)(c1ccc(N/N=C\c2ccccc2Cl)cc1)c1ccc(N/N=C/c2ccccc2Cl)cc1`, the growth is 106% (inactive).

Consider `CSc1nc(N)c(N=Nc2ccc(S(=O)(=O)Nc3nnc(C)s3)cc2)c(=O)[nH]1`, for which the growth is 110% (inactive).

As for `C=C(C)[C@@H]1CC[C@]2(C)[C@H](CC=C3[C@@H]4[C@@H](C)[C@H](C)CC[C@]4(C(N)=O)CC[C@]32C)[C@@]1(C)CCC#N`, the growth is -72.2% [100 µM] (active).

On to `CCOC(=O)CC(c1ccccc1)C(C#N)c1ccccc1` (configuration not stated), for which the growth is 87.5% (inactive).

On to `Clc1ccc(/C=N/Nc2nc3ccccc3s2)c(Cl)c1`, for which the growth is 114% (inactive).

For `CC1(C)CC[C@]2(C(=O)O)CC[C@]3(C)[C@H](CC[C@@H]4[C@@]5(C)CCC(=O)C(C)(C)[C@@H]5CC[C@]43C)[C@H]2[C@H]1OC(=O)C(F)(F)F`, the growth was -82.1% [100 µM] (active).
